In PubChem BioAssay AID618 (Sanford-Burnham Center for Chemical Genomics, 2007):
The campaign covered roughly 87,000 compounds. About 540 (0.62%) were called active. How the calls were made is not given here. The sample as a whole holds a higher share of actives than the screen did. Potency and affinity values are given separately.

Assay: MT1-MMP gene expression reporter suppression – cell-based, luciferase reporter, luminescence (AID 618);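 further: actives suppress MT1-MMP promoter-driven transcription so potencies describe inhibitors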
Details: MT1-MMP promoter luciferase reporter cells

outcome, inactive:
CCCNC(=O)NC(C)C12CC3CC(CC(C3)C1)C2 (stereo not drawn), CCOC(=O)c1c(COC(=O)c2ccco2)nc2ccccc2[n+]1[O-], C=CCn1c(COc2cccc3ccc(C)nc23)nnc1SCC(=O)O, Cc1ccc(-c2nc(CS(=O)(=O)CC(=O)NC3CCCCC3C)c(C)o2)cc1 (stereo not drawn), CN1/C(=C/C=N/n2cnnc2)C(C)(C)c2ccccc21, Cc1cc(C)c(C)c(OCC(=O)NCC2CCCO2)c1 (stereo not drawn), CC(=O)N(c1ccc(Cl)cc1)c1c[nH]c2ccccc12, Cc1cc(N2CC34C=CC(O3)C(C(=O)O)C4C2=O)no1 (stereo not drawn), Cn1c(=O)c2c(nc(N3CCN(Cc4ccccc4)CC3)n2CCSc2ncccn2)n(C)c1=O, CC(C)C(NS(=O)(=O)c1ccc(Br)s1)C(=O)O (stereo not drawn), COc1cccc(-n2nnnc2SCC(=O)Nc2cccc(C)n2)c1, COc1cc(OC)cc(-c2cc3nc(C)c(CCC(=O)NC(C)CCc4ccco4)c(C)n3n2)c1 (stereo not drawn), CCCCn1c(SCC(=O)N2CCOCC2)nnc1-c1cccs1, Cc1sc2nc(SCC(=O)N3CCCC3)[nH]c(=O)c2c1C, COc1ccc(Cn2nnnc2C(c2ccc(N(C)C)cc2)N2CCC(C)CC2)cc1 (stereo not drawn), O=c1cc(N2CCOCC2)[nH]c(=O)n1-c1ccc(Cl)cc1, Cc1ccc2ccccc2c1COC(=O)c1nonc1N, CC(C)Cc1ccc(S(=O)(=O)N2CCOCC2)cc1, O=C1CC(N2CCC(c3nc4ccccc4o3)CC2)C(=O)N1c1ccc(Cl)cc1 (stereo not drawn), CC(Cc1ccccc1)NC(=O)C1CCCNC1=O (stereo not drawn), CCOC(=O)CSc1nc(-c2ccccc2)cc(C(F)(F)F)n1, Nc1cccc(-c2nc3ccccc3[nH]2)c1, CC(C)CCOC(=O)C1C(c2ccccc2)C(C(=O)O)C1c1ccccc1 (stereo not drawn), Cc1ccc2nc(-c3cccc(S(=O)(=O)N(C)C)c3)cn2c1, COC(=O)C(Cc1cnc(Cl)s1)(C(=O)OC)c1ccc([N+](=O)[O-])cc1, C/C(=C1\SC(N2CCOCC2)=NC1=O)c1ccc(C)cc1, C=CCn1c(SCc2cc(=O)n3ccsc3n2)nc2scc(C3CC3)c2c1=O, CC1(c2ccccc2)NC(=O)N(CC(=O)N2CCOCC2)C1=O (stereo not drawn), Cc1ccc(NC(=O)c2noc3c2CCCCC3)cc1, COc1ccc(C)cc1NC(=O)c1ccc(N(C)S(C)(=O)=O)cc1, COc1ccc(CCn2c(N3CCN(C)CC3)nc3c2c(=O)[nH]c(=O)n3C)cc1, Nc1nc(Nc2cccc(F)c2)nc2ccccc12, CC(=O)Nc1sc2c(c1C(N)=O)CCC2, CNC(=O)CCc1nc(-c2ccc(C(C)(C)C)cc2)no1, Cc1c(C(=O)NCc2ccoc2)oc2ccc3c(c12)C(=O)CC(C)(C)O3, CCOC(=O)c1sc2nc(-c3ccco3)c3c(c2c1N)CC(C)(C)OC3, O=C(c1csc2c1CCCC2)N1CCN(c2ncccn2)CC1, Cc1ccccc1S(=O)(=O)Cc1ccc(C(=O)N2CC(C)CC(C)C2)o1 (stereo not drawn), O=C1c2ccccc2-c2nccnc21, Cc1nn(C)c(C)c1S(=O)(=O)N1CCC(C(=O)NCC2COc3ccccc3O2)CC1 (stereo not drawn), CCOc1ccccc1OCCCC(=O)Nc1ccc(OC)nc1, Cc1ccc(NC(=O)c2ccc(N3C(=O)C4CC=C(Cl)CC4C3=O)cc2)cc1 (stereo not drawn), CN1/C(=C\C(=O)c2ccco2)C(C)(C)c2ccccc21, CC1CC(C)CN(c2oc(-c3ccco3)nc2C#N)C1 (stereo not drawn), CCN1CCN(c2ncnc3c2cnn3-c2ccc(Cl)cc2)CC1, CCOc1ccc(OCc2ccc(C(=O)N3CCOCC3)cc2)cc1, Cc1ccc(-c2cc(NC(=O)CCl)n(-c3ccccc3)n2)cc1, O=C(C1CCCN(Cc2ccccc2Br)C1)N1CCCCC1 (stereo not drawn), Cc1ccc(-c2nn(CC(=O)NCc3cc(-c4nn(C)c(=O)c5ccccc45)ccc3C)c(=O)c3ccccc23)cc1, Cc1ccc(NC(=O)CSc2nnc(Cn3cnc4ccccc43)o2)c(C)c1

outcome, active:
CC[C@H]1CN2CCc3cc(OC)c(OC)cc3[C@@H]2C[C@@H]1C[C@H]1NCCc2cc(OC)c(OC)cc21, CCOc1ccc(N(CC(=O)Nc2ccccc2C)S(=O)(=O)c2c(C)noc2C)cc1, COc1ccc(NC(=O)/C(Cl)=C(/Cl)S(=O)Cc2ccc(C)cc2)cn1 (stereo not drawn), Cc1nnc(NC(=O)CSc2nccn2-c2cccc(C)c2C)s1, Nc1nonc1C(=O)NCCNCc1cc(Br)ccc1OCc1ccccc1F, CCc1ccc2oc(-c3ccc(N)cc3)nc2c1, COc1ccccc1N1CCN(C(=O)C2c3ccccc3Oc3ccccc32)CC1, COc1ccc(-n2nnnc2S(=O)(=O)CC(=O)N2CCCCC2)cc1
